The values that follow come from PubChem BioAssay (NCATS).

In test [1] the target is Calcium and integrin-binding protein 1 (Homo sapiens) (UniProt Q99828). As to the kind of experiment: Primary qHTS for Identification of Calcium Integrin Binding Protein 1 (CIB1) Competitor (AID 1508620).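 Note: GST tagged CIB1 binding a fluorescein labelled alphaIIb integrin peptide tracer; top concentration of the series differs between compounds.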 The method, boiled down: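 Fluorescence polarization competition: CIB1-GST (1 uM final) preincubated with compound 15 min at room temperature, then FITC-labeled alphaIIb peptide (100 nM final) added for another 15 min. Polarization read at Ex 480/Em 540.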
Calcium and integrin-binding protein 1 (Homo sapiens), sequence (Q99828 whole entry, looked up): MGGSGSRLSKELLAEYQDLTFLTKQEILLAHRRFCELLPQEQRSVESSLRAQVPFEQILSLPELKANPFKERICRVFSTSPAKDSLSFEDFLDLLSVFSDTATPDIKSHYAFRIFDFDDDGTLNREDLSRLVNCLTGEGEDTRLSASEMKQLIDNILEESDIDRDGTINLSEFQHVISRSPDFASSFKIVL
(qHTS replaces the single test concentration by a dilution series.)

The nature of test [2]: Primary qHTS for inhibitors of nuclear receptor binding SET domain protein 2 (NSD2) in an isogenic RCH-ACV NSD2 p.E1099K mutant (9B) (AID 1645876). Note: nearly all actives have a fitted effect of over 70% in size. Note: potency is the fitted concentration of half-maximal effect.

Records with an inconclusive call do not appear. Unmarked numbers belong to inactive results. Activity calls are given as the source filed them. Calls come from the whole dose curve; as a rule, active = well fitted inhibition curve with a large enough effect; inconclusive = small, poorly fitted or top-dose-only effect; inactive = flat fitted curve, though single readings scatter. Where a SMILES comes first, the peptide text is derived from it. [ ]: non-standard residue; d: D form. dPhe(4-Cl) = N[C@H](Cc1ccc(Cl)cc1)C(=O)O; d2Nal = N[C@H](Cc1ccc2ccccc2c1)C(=O)O; dCit = NC(=O)NCCC[C@@H](N)C(=O)O; d3Pal = N[C@H](Cc1cccnc1)C(=O)O
% is set by controls: 0 for no effect and ±100 for the full control effect.

Regarding `COC(=O)CC(O)CC(O)/C=C/c1c(C)ccc2c1C(O)CC(C)C2` (centres undefined), the Potency entry in test [1] and in test [2] was “inactive” throughout.

For the compound `CC1CC(=O)C2=C(CCC3(O)C(O)c4c(O)cccc4C(=O)C23O)C1` (centres undefined), the Potency entry in test [1] and in test [2] was “inactive” each time.

`CC/C=C\C/C=C\C/C=C\CCCCCCCC(=O)OCC(O)COC1OC(CO)C(O)C(O)C1O` (centres undefined): the Potency entry in test [1] and in test [2] was “inactive” throughout.

As for `CC1CCC2C(C)(C)[C@@H](O)CC[C@]2(C)C12Cc1c(O)cc3c(c1O2)CN(C(CCC(=O)O)C(=O)O)C3=O` (some centres undefined), the Potency result in test [1] and in test [2] was “inactive” in each case.

Turning to `CC1(C)CC[C@]2(C(=O)O[C@@H]3O[C@H](CO[C@@H]4O[C@H](CO)[C@@H](O)[C@H](O)[C@H]4O[C@@H]4O[C@H](CO)[C@@H](O)[C@H](O)[C@H]4O)[C@@H](O)[C@H](O[C@@H]4O[C@H](CO)[C@@H](O)[C@H](O)[C@H]4O)[C@H]3O)CC[C@]3(C)C(=CCC4[C@@]5(C)CC[C@@H](O)[C@@](C)(C(=O)O[C@@H]6O[C@H](CO)[C@@H](O)[C@H](O)[C@H]6O)C5CC[C@]43C)[C@@H]2C1` (some centres undefined), the activity change, negative = inhibition in test [1] was -1.15% [at 12.4 µM]. The outcome in test [2] is “inactive [at 9.23 µM]”.

Take `CC(C)C(C(=O)N(C)C(C)C(N)=O)N(C)C(=O)C1CCCN1C(=O)/C=C/C=C/C(O)C(C)O` (centres undefined): the Potency result in test [1] and in test [2] was “inactive” in each case.

As for `C[C@@H]1O[C@@H](O[C@H]2[C@H](O)[C@@H](O)[C@H](OC[C@H]3O[C@@H](OC(=O)[C@]45CCC(C)(C)C[C@H]4C4=CCC6[C@@]7(C)CC[C@H](O[C@@H]8OC[C@H](O)[C@H](O[C@@H]9O[C@H](CO)[C@@H](O)[C@H](O)[C@H]9O)[C@H]8O)[C@@](C)(CO)C7CC[C@@]6(C)[C@]4(C)CC5)[C@H](O)[C@@H](O)[C@@H]3O)O[C@@H]2CO)[C@H](O)[C@H](O)[C@H]1O` (some centres undefined), the activity change, negative = inhibition in test [1] is 1.27% [at 12.4 µM]. For the same compound, in test [2], the activity change, negative = viability loss was 0.607% [at 9.23 µM].

`C/C=C/C=C/[C@@H]1O[C@](O)([C@H](CC)C(=O)NC/C=C/C=C(\C)[C@@H](OC)[C@@H](C)C2OC(/C=C/C=C/C=C(\C)C(=O)c3c(O)cc[nH]c3=O)[C@H](O)[C@@H]2O)[C@H](O)[C@H](O)C1(C)C` (some centres undefined): the Potency entry in test [1] and in test [2] was “inactive” each time.

`CC1COC2(OC3CC4C5CC(O[C@@H]6O[C@H](C)[C@@H](O[C@@H]7O[C@@H](C)[C@H](O)[C@@H](O)[C@H]7O)[C@H](O)[C@H]6O)C6CC(O)CCC6(C)C5CCC4(C)C3C2C)C(O)C1` (some centres undefined): the Potency result in test [1] and in test [2] was “inactive” each time.

As for `CC(C)[C@H]1CC[C@@]2(O)COC(=O)[C@H]2[C@@H]1/C=C(\CO)C(=O)O`, the Potency entry in test [1] and in test [2] was “inactive” each time.

Regarding `C[C@@H]1C[C@@H]([C@@H](O)C(C)(C)O)O[C@H]2C[C@@]3(C)C(=C12)C[C@H](O)[C@H]1[C@@]2(C)CCC(=O)C(C)(C)C2CC[C@@]13C` (some centres undefined), the Potency result in test [1] and in test [2] was “inactive” throughout.

Turning to `CC1(C)CC[C@]23CO[C@@]4(CCC5[C@@]6(C)CC[C@H](O[C@@H]7OC[C@H](O[C@@H]8O[C@H](CO)[C@@H](O)[C@H](O)[C@H]8O)[C@H](O)[C@H]7O[C@@H]7O[C@H](CO)[C@@H](O[C@@H]8O[C@H](CO)[C@@H](O)[C@H](O)[C@H]8O)[C@H](O)[C@H]7O)[C@@](C)(CO)C6CC[C@@]5(C)[C@]4(C)C[C@H]2OC2OCC(O)C(O)C2O)C3C1` (some centres undefined), in test [1], the activity change, negative = inhibition was -6.44% [at 12.4 µM]. The Potency in test [2] is 0.688 µM (active).

With `CNC(=O)c1ccccc1Nc1nc(Nc2ccc3c(c2OC)CCC[C@@H](N2CCN(CCO)CC2)C3)ncc1Cl`, the Potency entry in test [1] was “inactive”. Besides, in test [2], the Potency was 6.61 µM (active).

Turning to `O=C(CC1C(=O)Nc2ccccc21)OC[C@H]1O[C@@H](OCCc2ccc(O)cc2)[C@H](O)[C@@H](O)[C@@H]1O` (some centres undefined), the Potency entry in test [1] and in test [2] was “inactive” throughout.

`C=C(C)C(=O)OC1C(OC(C)=O)/C(C=O)=C\CC/C(CO)=C/C2OC(=O)C(=C)C21` (centres undefined): the Potency entry in test [1] is “inactive”. In addition, the Potency in test [2] is 3.17 µM (active).

Take `C[C@@]12CC[C@@H]3[C@@](CC[C@H]4[C@@]3(C)CCC[C@@]4(C)C(=O)O)(CC1=O)C2`: the Potency entry in test [1] and in test [2] was “inactive” in each case.

In the case of `C=CC(C)(O)CC[C@H]1C(=C)CCC2[C@](C)(C(=O)O)CCC[C@@]21C` (some centres undefined), the Potency result in test [1] and in test [2] was “inactive” throughout.

Turning to `C[C@H](NC(=O)CCc1nc2ccccc2c(=O)[nH]1)c1ccccc1`, the Potency entry in test [1] and in test [2] was “inactive” throughout.

As for `CC(=O)N[C@H](Cc1ccc2ccccc2c1)C(=O)N[C@H](Cc1ccc(Cl)cc1)C(=O)N[C@H](Cc1cccnc1)C(=O)N[C@@H](CO)C(=O)N[C@@H](Cc1ccc(O)cc1)C(=O)N[C@H](CCCNC(N)=O)C(=O)N[C@@H](CC(C)C)C(=O)N[C@@H](CCCN=C(N)N)C(=O)N1CCC[C@H]1C(=O)N[C@H](C)C(N)=O` (Ac-[d2Nal][dPhe(4-Cl)][d3Pal]SY[dCit]LRP[dA]-NH2), the Potency entry in test [1] and in test [2] was “inactive” each time.

With `CC1(C)CCCC2(C)C(C(=O)O)=CCC12` (centres undefined), the Potency result in test [1] and in test [2] was “inactive” each time.

As to `C[C@@H]1O[C@@H](O[C@@H]2[C@@H](O)[C@H](O[C@H]3CC[C@@]4(C)C(CC[C@]5(C)C4CC=C4[C@@H]6CC(C)(C)CC[C@]6(C(=O)O[C@@H]6O[C@H](CO)[C@@H](O)[C@H](O)[C@H]6O)CC[C@]45C)C3(C)C)O[C@H](C(=O)O)[C@H]2O)[C@H](O)[C@H](O)[C@H]1O` (some centres undefined), the Potency entry in test [1] is “inactive”. In addition, the activity change, negative = viability loss in test [2] was -9.85% [at 9.23 µM].

As to `CC1OC(OCC2OC(OC3CCC4(C)C(CCC5(C)C4CC=C4C6CC(C)(C)CCC6(C(=O)OC6OC(CO)C(O)C(O)C6O)CCC45C)C3(C)CO)C(O)C(O)C2O)C(O)C(O)C1O` (centres undefined), the Potency entry in test [1] was “inactive”. In addition, the activity change, negative = viability loss in test [2] is 3.81% [at 9.23 µM].
